Results taken from the supplement of paper PMC3334620.
Whole data set: some 33,000 sequences, median “E-score (-0.5 to 0.5)” near -8e-05, cut for the highest 2% near 0.23. This is one part of a sample in which the highest values are shown more often than they occur.

Target: T1, Nrg2 (UniProt P38082)
T1 sequence: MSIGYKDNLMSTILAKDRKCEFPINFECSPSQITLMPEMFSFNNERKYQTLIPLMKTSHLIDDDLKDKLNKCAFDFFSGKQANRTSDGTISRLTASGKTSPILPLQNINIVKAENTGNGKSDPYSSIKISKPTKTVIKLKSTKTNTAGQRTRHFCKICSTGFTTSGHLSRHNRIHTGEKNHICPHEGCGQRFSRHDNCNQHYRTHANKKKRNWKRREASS
Experiment: PBM E-score (8-mer binding enrichment) (E-score (-0.5 to 0.5)); higher = stronger / more preferred TF binding
Conditions: protein concentration: 100 nM; construct: GST-full length
Experimental: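 Universal 'all 10-mer' protein binding microarrays (Agilent AMADID 015681) probed with GST-tagged S. cerevisiae TFs (full-length or DBD) made by in vitro transcription/translation (PURExpress), about 100-200 nM. Bound TF was detected with fluorescent anti-GST. Each ungapped 8-mer (which stands for itself and its reverse complement) is scored by the PBM enrichment score (E-score), a modified Wilcoxon-Mann-Whitney statistic from -0.5 to +0.5, computed with the Universal PBM Analysis Suite. Scale: above 0.35 generally sequence-specific binding.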

Sequence	PBM E-score
ACCGCGCG	0.301
CGATATAA	0.244
AAGAGATT	0.00595
CTCCGAAA	-0.0954
AGTATGAC	0.0675
CGGGTCTA	-0.0249
ACAAGGAT	-0.0601
GATACAAA	0.18
CACAGCGC	0.156
CCCAGTGC	0.037
TACCTGAA	0.0117
ATACAACA	0.246
ATATACTC	0.0973
ATTATTAA	0.238
AATACAAC	0.185
CTAACCCA	-0.00624
AACGCGGA	0.0806
ATTCAGGA	0.117
CACCGCAG	0.0838
GTATAGCA	0.078
TACTGAAA	0.242
CATCAGGG	0.229
GCGGCCAA	-0.133
ACCCTGCG	0.254
AAGGACTC	-0.0561

Sequence	PBM E-score
CATCTGTC	-0.0868
GCCTGAAC	-0.211
CGACCAAA	0.222
GAAAGAAA	0.281
AAGTACTC	-0.0318
ACCCTAGA	0.284
CCGGAACA	-0.0209
TGTGAACA	-0.0105
GATATATC	0.0168
AGAAACAA	0.258
CCTCTTTC	-0.184
TTATTAAA	0.196
CCGCGCCC	-0.0342
AAGGGACG	0.207
CACAGGCA	0.0159
GTCCCTCA	0.0343
CATAAGAA	0.254
CGGAACCG	-0.162
ACGGTCCC	-0.00846
ATTTTCGC	0.131
AGGGTCGG	0.0394
AGCTCTGG	-0.136
CAATTCGA	-0.135
AATTCAAC	0.256
AGGTCCAC	-0.199

Sequence	PBM E-score
CAGGTAGC	-0.212
ACAACAGA	-0.0576
GAGACGAA	-0.0342
CACCTGAA	0.0424
TAATATCA	0.0975
ATATACAC	0.081
AAGCCACA	-0.101
AGAATCAA	0.103
AATTGCTC	-0.145
GGCGGGAA	-0.11
GGGGACCC	0.143
ATACTGAG	0.255
ACCCTTGC	0.268
ATGGCAGG	0.12
ATATATAA	0.24
CGCATGCG	0.0387
AACCTGAA	-0.178
TATGAGCA	-0.127
AACTACTA	0.296
AACCCGTA	-0.0217
CTTGAAGC	-0.0505
CAAATATA	0.03
AAGAGCAT	-0.0179
CAACGCGC	0.215
CGATATAG	0.14

Sequence	PBM E-score
ATGTCGAA	0.147
CAACTCGA	0.0207
GGTTTCGA	0.191
CATACCTA	-0.0293
ATATCTCG	0.0423
GGCTTCTA	-0.075
GAATAATC	0.185
ATCTTGCG	-0.0421
CAATGATA	0.128
GCAAGAGA	-0.12
CAGTATGA	0.178
CAGACGAC	-0.0246
ATATGGCC	-0.0218
CAACCTAA	0.059
CATAAATA	0.046
AAGATATC	0.149
GCCGCGCC	-0.0901
ATAAGAAC	0.36
AAGGGAGC	-0.187
GGAAGCAA	-0.0162
ATGAAGTA	0.0961
CCAATACC	0.0351
CTTAGGAA	-0.0218
GGATAGCA	0.0845
ACTTACCA	0.00217

Sequence	PBM E-score
GGACAAAA	0.159
CGGCGAAC	-0.0868
AAAGATAC	0.232
AAGGGTCG	0.132
TATAAGAA	0.12
AGCCTGCA	0.0137
CATACTGA	0.135
CGGACGAC	-0.061
AGAGCGCT	0.0785
GAAATATA	0.256
ATAACATA	0.123
AACAAACA	0.22
TGGTTCAA	0.103
GATGCTCA	-0.12
AATCGCCA	0.0545
ATGCGCAC	0.142
AATATAAG	0.258
AAGGGTAC	0.165
CCTAAGGC	-0.191
CCAACTAA	0.0905
GATCAACA	-0.0582
AACCCCTG	0.055
AGTTGGCA	0.1
CTGGTTCC	0.158
CTGGACCC	0.275

Sequence	PBM E-score
ACCCTTAG	0.123
ATAGGGGG	-0.364
AGCTAGCT	0.244
AAATGCGC	0.272
ACTAGCTA	0.0559
GTATTATA	0.254
CGAGACCG	-0.0751
ACTCCCCA	-0.0321
GTGCATCA	0.129
GCGCGGGA	0.0263
ATACAGGG	0.274
ACAATACG	0.0515
AATCCTGC	-0.00651
ATCATCAG	0.0405
GCGTTAGA	0.0176
TCCGTACA	0.146
ATTCCACC	0.0335
AATAAGAA	0.233
ACATGCTC	0.00619
AAGCGCTA	0.0465
ACCGCAAG	0.00329
ACGCGCGC	0.279
ACCAGAAA	0.041
CATTAAAA	0.252
ACCTGAGC	0.0385

Sequence	PBM E-score
GAGTAGGC	-0.0622
AAAAATAT	0.101
CCAACCCA	-0.242
TAATATAA	0.302
AATGGAAT	0.241
CGGCTTGC	0.237
CGATCTCC	-0.0956
ATCGAGCG	0.229
GTCTAAAA	-0.0766
ACTACTAT	0.27
CAGAGTAC	-0.112
GCCGTCTA	-0.0529
AATGCAAA	0.244
CTTTCGCA	-0.0222
CAGGGGTC	0.302
GGCCCTGA	0.24
ACTAAATG	-0.0439
AGGGGTAG	-0.0372
TAACTCGA	0.294
CCGCTGCG	-0.14
GCTCCCAA	-0.0754
CTATAAAC	-0.086
AATCATTA	0.0429
ATCAAAAG	0.00066
CAAAGGCA	-0.173

Sequence	PBM E-score
CACCAAGA	0.00109
GACCTCGA	0.126
CATTGAGC	-0.0461
TGCAACAA	0.00649
AGCGGATA	-0.042
AATATAGG	0.229
CCAGGGGC	0.0624
ACTTGAAA	-0.108
CCGCCTGA	-0.0981
CTCGGTCA	-0.0604
CTTGTGCC	-0.222
ACGACTAT	0.0778
CACGTAGG	-0.156
GCTATATA	0.0573
CGGTCCAA	-0.224
GGCAGAAA	0.286
GCGCGCAC	0.165
CAAAACCA	0.249
CGGGTGCA	-0.0669
CGAACGCA	0.282
ACTATATC	0.182
CGCTGGCA	0.0236
CTGGCCGA	-0.163
CGCCCTGA	0.167
AACCTGTC	-0.0794

Sequence	PBM E-score
AACCTGGG	-0.131
ACAAGCGC	0.0708
GCCGGATA	0.0712
TCCAGGGA	0.242
CTCATCAC	-0.0539
AACCCCAT	0.07
GCGCACGC	-0.0951
AACCCGCA	0.0835
CTCCTGTA	-0.111
ATTAATTA	0.117
TCAAAGAA	-0.123
CGCGGGCA	0.281
GGCATGCA	-0.113
ATTATACC	0.18
ATTGCAAT	0.243
TGCGCTAA	0.0259
CCATTTAA	-0.00324
CTCGCGAA	-0.00662
AAGGGACT	0.123
ATTCGGTA	0.074
GATTATAA	0.207
GCGTGAGC	0.142
AAATTTCC	0.113
AACATAAT	0.248
ATATTAAG	0.0738

Sequence	PBM E-score
TAGCGTGA	0.0132
GGGTTTAC	-0.0342
AAACCGCA	-0.0776
ATATTAAC	0.176
AAAGTAGT	0.0374
CTCGCTTA	0.132
ACTCGCGC	0.0455
TAAATATA	0.144
AGATACTC	0.1
ATCGTGCA	0.0864
CCTCCTCC	-0.283
ACTTCGGC	-0.0688
ATAAATAT	0.245
ATCGCGAC	0.0998
AATTCTAC	0.231
GCCTAAGA	-0.0546
TCGATACA	0.243
GGCGGGGA	0.249
ATGTTCTC	-0.0462
ATCCGAAC	0.0668
AAGGGTTG	0.167
ACACGCGT	0.00123
CACAGCCA	-0.0609
AAAAGGCC	-0.197
ATCAAACC	0.123

Sequence	PBM E-score
AATATTAC	0.14
AGCTAGCA	-0.191
CTAAATGA	0.0289
CCCATGAC	-0.0865
AGCTTGTA	-0.00311
ATACTGTG	-0.0451
TACCCTAA	0.107
GGGCGACA	-0.132
CGTGAATA	0.17
ACTACTAA	-0.00741
CTAATAAA	0.259
ATTGATTC	0.244
TGACGTCA	0.279
CCGACAGA	0.141
AGGCTGAG	-0.0549
GAACTGTC	0.0447
AATGTTGA	-0.019
ACGAACAA	0.124
AACTGCAC	0.0736
AAATCGCG	0.233
ACCGCAGA	-0.0429
ATCTGCGA	0.0624
ACTAGCAT	-0.0422
ACGGAAAA	0.0488
CAGGGTCA	0.0802

Sequence	PBM E-score
CAAACGCG	0.0917
AGGAACAC	0.131
GTATGGTA	0.158
AAGTTTCA	0.149
CACATAAG	0.0356
AAGGTTTG	0.0916
TGAGGACA	0.0644
CCCGAGGC	-0.176
GCTGCCAC	-0.138
AACCCCAA	0.147
CTATCTCC	0.0511
CAAAGCGG	-0.0751
AATACCTA	0.144
ATAATATG	0.198
AACAAATA	0.247
ATACTAAA	0.234
GCGAATTA	0.279
CATGCAAG	0.088
AAATCGAA	0.111
GTATATTA	0.107
AGTAAGGC	-0.036
CAAGAGAA	0.232
ACGCGAAA	0.242
GAGGGCCC	0.151
AAGGTCCA	0.073

Sequence	PBM E-score
ATTTACTA	0.0988
CACAGGGC	0.179
CTTATAAA	0.131
ATTCGACC	-0.0786
GATACCTA	0.256
CTGAACGA	-0.166
AACGCGAG	0.092
CTCATTAA	0.173
AGGCGGGG	0.0214
CAGATTAC	-0.0348
CCTAACGA	-0.038
AATTCGCT	0.318
CCCTGAAC	0.282
GTCAAACA	-0.117
CCCCTGCA	-0.00126
CTTAGAAC	0.0319
AAGATTCA	0.0877
CCAATAAA	0.079
ACTACAGG	0.237
CGAACAAG	0.165
ATAAATAA	0.237
GAGACAAA	-0.091
AACGGATG	-0.00493
CATTAAAC	0.0682
AGGCTTGC	-0.173

Sequence	PBM E-score
CAGGGTCC	0.446
ATATCGAC	0.255
ATAGGAAC	-0.0698
CGGGGGTC	-0.342
AGTCTTGA	-0.0377
AGGTCGGG	-0.142
TAATCAGA	0.133
ACCTCACT	-0.0963
CATCCAAA	-0.00312
CGGTCCAC	-0.222
ACTCCCGG	-0.0764
CGGTCTAA	-0.118
CTACTATA	0.143
ACCTGAGG	-0.134
CCCTGACC	0.3
ACTGGCCT	-0.0393
AATAAAGT	0.252
GAAGGGTC	0.0665
AATAATTA	0.286
GGTGAATA	0.104
GACCCTAC	0.184
